# Laboratory results published in PubChem BioAssay.
# System: Fibrinogen (Alexa647-labelled)
# Experiment: Alexa647-fibrinogen binding to printed small molecules – biochemical, small-molecule microarray, 635/667 nm fluorescence, artefact control for SMM control-protein annotation, profiling panel (AID 1131);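 further: z-score merges 667 nm fluorescence with per-spot signal-to-noise over triplicate slides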
# Conditions: fibrinogen-A647 binding fluorescence, higher = more signal
row,Compound,composite z-score
1,COCCOC(=O)N1C(=O)[C@@]2(c3cc(C#CC4(O)CCCCCC4)ccc31)[C@H](c1ccc(O)cc1)N1[C@H](c3ccccc3)[C@H](c3ccccc3)OC(=O)[C@H]1[C@@H]2C(=O)Nc1nc2ccccc2s1,0.97
2,Cc1ccc(S[C@]2(C(=O)NC(C)C)CC(=O)N(Cc3ccccc3Cl)[C@@H]2c2ccc(CO)cc2I)cc1,0.628
3,COc1ccc(CCNC(=O)[C@@]2(Sc3ccc(C)cc3)CC(=O)N(C3CCCCC3)[C@@H]2c2ccc(CO)cc2I)cc1,0.151
4,COCCOC(=O)N1C(=O)[C@@]2(c3cc(C#Cc4ccc(OC)cc4)ccc31)[C@H](c1ccccc1OCCO)N1[C@H](c3ccccc3)[C@H](c3ccccc3)OC(=O)[C@H]1[C@@H]2C(=O)N1CCN(c2ncccn2)CC1,-0.134
5,NC(=O)[C@@H]1[C@H]2C(=O)O[C@H](c3ccccc3)[C@H](c3ccccc3)N2[C@H](c2ccc(O)cc2)[C@@]12C(=O)Nc1ccc(C#CC3(O)CCCCCC3)cc12,-0.819
6,CC(=O)N1Cc2ccccc2C[C@@]2(COC(c3ccc(OCCCO)cc3)=N2)C1=O,0.842
